Results published in PMC7862700, “An all-to-all approach to the identification of sequence-specific readers for epigenetic DNA modifications on cytosine”.

Columns and labels:
Assay in all cases: DAPPL (digital affinity profiling via proximity ligation, sequencing); 10 mM Tris-HCl pH 7.5, 50 mM NaCl, 1 mM DTT, 4% glycerol, room temperature, 30 min; GST-TFs on glutathione beads, 16-mer random dsDNA library, 0.1% formaldehyde crosslink after washing; high values mean tight binding
FLI1 = target: T1, FLI1 (Homo sapiens, UniProt Q01543 1-452); conditions: protein: recombinant; tags: N-terminal GST; dsDNA, one strand shown
T1 sequence: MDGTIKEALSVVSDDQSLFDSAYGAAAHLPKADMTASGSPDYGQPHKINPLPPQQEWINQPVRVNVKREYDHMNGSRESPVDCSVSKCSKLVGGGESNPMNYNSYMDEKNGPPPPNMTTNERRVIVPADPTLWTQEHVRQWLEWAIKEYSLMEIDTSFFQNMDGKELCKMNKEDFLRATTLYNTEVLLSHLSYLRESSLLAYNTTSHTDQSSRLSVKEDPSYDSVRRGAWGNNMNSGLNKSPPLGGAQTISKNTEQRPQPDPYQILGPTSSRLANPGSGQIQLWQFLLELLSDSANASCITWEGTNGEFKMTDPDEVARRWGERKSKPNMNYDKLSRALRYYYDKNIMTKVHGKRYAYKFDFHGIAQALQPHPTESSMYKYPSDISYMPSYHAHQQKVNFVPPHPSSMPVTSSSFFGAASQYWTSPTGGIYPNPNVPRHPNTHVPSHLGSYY
Summary of the method: (§1)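 Pools were built from human transcription factors expressed in yeast as GST fusions, captured on glutathione beads and DNA-barcoded, along with a tag-only sample. Incubation with 200 nmole of a 16-mer random double-stranded DNA library lasted 30 min at room temperature in Tris/NaCl/DTT/glycerol buffer, and was followed by washing, 0.1% formaldehyde crosslinking, proximity ligation, PCR amplification and Illumina NextSeq500 sequencing. Binding signal is the quotient of each hexamer's read frequency for a factor and its frequency for the tag-only sample.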

ELK1 = target: T2, ELK1 (Homo sapiens, UniProt P19419 1-428); conditions: protein: recombinant; tags: N-terminal GST; dsDNA, one strand shown
T2 sequence: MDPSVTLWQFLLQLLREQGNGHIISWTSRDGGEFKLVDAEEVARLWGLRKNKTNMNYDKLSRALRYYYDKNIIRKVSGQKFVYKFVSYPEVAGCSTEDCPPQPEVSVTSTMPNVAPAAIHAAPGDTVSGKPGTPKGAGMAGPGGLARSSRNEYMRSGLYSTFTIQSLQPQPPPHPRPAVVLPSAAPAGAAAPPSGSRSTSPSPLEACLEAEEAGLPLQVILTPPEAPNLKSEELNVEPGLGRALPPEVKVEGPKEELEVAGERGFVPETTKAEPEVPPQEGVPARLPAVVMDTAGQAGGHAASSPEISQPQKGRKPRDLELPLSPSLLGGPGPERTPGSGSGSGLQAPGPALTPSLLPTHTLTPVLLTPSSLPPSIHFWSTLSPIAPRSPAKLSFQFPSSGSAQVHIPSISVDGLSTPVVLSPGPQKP
Summary of the method: as §1

GABPA = target: T3, GABPA (Homo sapiens, UniProt Q06546 1-454); conditions: protein: recombinant; tags: N-terminal GST; dsDNA, one strand shown
T3 sequence: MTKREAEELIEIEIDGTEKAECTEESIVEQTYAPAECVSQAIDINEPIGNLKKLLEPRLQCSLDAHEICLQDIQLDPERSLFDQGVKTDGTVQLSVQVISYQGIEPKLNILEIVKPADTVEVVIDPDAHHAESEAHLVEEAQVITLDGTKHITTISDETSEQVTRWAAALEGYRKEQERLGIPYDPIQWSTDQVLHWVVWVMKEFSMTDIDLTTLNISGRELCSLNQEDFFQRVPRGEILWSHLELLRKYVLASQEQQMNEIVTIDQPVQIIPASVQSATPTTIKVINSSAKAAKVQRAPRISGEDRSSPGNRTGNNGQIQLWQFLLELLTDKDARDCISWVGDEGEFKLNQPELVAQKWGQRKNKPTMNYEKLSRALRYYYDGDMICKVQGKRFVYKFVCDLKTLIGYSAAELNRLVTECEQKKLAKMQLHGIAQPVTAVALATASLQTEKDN
Summary of the method: as §1

ERG = target: T4, ERG (Homo sapiens, UniProt P11308 1-479); conditions: protein: recombinant; tags: N-terminal GST; dsDNA, one strand shown
T4 sequence: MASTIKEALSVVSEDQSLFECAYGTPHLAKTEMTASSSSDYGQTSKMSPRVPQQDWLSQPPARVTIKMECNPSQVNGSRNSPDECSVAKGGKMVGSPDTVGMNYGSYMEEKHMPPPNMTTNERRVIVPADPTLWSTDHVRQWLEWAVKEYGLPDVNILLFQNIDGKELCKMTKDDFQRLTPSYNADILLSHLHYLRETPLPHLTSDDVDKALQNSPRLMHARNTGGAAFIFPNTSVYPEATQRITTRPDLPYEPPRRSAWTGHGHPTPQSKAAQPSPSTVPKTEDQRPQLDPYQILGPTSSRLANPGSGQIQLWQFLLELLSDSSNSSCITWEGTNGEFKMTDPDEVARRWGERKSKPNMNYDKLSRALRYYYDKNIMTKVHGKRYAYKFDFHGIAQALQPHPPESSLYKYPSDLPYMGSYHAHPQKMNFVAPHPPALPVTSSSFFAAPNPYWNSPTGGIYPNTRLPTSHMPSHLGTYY
Summary of the method: as §1

ELF1 = ELF1 (Homo sapiens, UniProt P32519 1-619); conditions: protein: recombinant; tags: N-terminal GST; dsDNA, one strand shown
Summary of the method: as §1

EHF = target: T5, EHF (Homo sapiens, UniProt Q9NZC4 1-300); conditions: protein: recombinant; tags: N-terminal GST; dsDNA, one strand shown
T5 sequence: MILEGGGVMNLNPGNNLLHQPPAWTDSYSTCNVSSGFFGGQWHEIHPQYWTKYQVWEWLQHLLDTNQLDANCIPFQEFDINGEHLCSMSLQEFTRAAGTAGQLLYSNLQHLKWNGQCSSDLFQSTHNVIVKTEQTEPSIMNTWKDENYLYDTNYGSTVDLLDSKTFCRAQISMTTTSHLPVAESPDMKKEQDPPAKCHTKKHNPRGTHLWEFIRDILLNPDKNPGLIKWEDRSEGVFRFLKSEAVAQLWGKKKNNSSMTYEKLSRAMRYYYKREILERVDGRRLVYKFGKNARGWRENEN
Summary of the method: as §1

SPI1 = SPI1 (Homo sapiens, UniProt P17947 1-270); conditions: protein: recombinant; tags: N-terminal GST; dsDNA, one strand shown
Summary of the method: as §1

SPIB = SPIB (Homo sapiens, UniProt Q01892 1-262); conditions: protein: recombinant; tags: N-terminal GST; dsDNA, one strand shown
Summary of the method: as §1

ELK3 = target: T6, ELK3 (Homo sapiens, UniProt P41970 1-407); conditions: protein: recombinant; tags: N-terminal GST; dsDNA, one strand shown
T6 sequence: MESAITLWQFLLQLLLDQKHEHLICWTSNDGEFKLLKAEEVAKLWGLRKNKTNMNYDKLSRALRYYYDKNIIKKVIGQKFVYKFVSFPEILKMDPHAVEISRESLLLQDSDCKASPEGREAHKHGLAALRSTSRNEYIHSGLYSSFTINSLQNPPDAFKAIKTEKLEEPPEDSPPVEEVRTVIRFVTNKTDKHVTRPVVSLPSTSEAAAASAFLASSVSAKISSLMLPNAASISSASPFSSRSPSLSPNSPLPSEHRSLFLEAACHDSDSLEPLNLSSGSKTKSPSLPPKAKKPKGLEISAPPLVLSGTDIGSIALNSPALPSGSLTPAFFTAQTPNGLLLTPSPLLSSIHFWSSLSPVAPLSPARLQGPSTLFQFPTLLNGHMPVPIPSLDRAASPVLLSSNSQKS
Summary of the method: as §1

FEV = target: T7, FEV (Homo sapiens, UniProt Q99581 1-238); conditions: protein: recombinant; tags: N-terminal GST; dsDNA, one strand shown
T7 sequence: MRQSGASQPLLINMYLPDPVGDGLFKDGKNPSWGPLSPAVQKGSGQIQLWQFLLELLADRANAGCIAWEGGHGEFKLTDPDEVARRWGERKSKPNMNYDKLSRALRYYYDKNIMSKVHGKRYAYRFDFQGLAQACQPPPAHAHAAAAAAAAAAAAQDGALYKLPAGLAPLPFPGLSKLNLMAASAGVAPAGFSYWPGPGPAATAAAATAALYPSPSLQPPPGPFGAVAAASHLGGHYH
Summary of the method: as §1

ETV5 = ETV5 (Homo sapiens, UniProt P41161 1-510); conditions: protein: recombinant; tags: N-terminal GST; dsDNA, one strand shown
Summary of the method: as §1

HSF1 = HSF1 (Homo sapiens, UniProt Q00613 1-529); conditions: protein: recombinant; tags: N-terminal GST; chain copies: 3; dsDNA, one strand shown
Summary of the method: as §1

SPIC = target: T8, SPIC (Homo sapiens, UniProt Q8N5J4 1-248); conditions: protein: recombinant; tags: N-terminal GST; dsDNA, one strand shown
T8 sequence: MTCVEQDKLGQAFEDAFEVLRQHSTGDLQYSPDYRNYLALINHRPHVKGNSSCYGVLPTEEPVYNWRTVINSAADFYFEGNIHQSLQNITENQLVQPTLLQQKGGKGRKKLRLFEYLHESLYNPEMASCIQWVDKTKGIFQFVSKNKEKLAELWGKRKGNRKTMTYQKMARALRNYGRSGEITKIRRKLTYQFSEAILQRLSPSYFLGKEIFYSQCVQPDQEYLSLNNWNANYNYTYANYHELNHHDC
Summary of the method: as §1

ELF4 = ELF4 (Homo sapiens, UniProt Q99607 1-663); conditions: protein: recombinant; tags: N-terminal GST; dsDNA, one strand shown
Summary of the method: as §1

ELK4 = target: T9, ELK4 (Homo sapiens, UniProt P28324-2 1-405); conditions: protein: recombinant; tags: N-terminal GST; dsDNA, one strand shown
T9 sequence: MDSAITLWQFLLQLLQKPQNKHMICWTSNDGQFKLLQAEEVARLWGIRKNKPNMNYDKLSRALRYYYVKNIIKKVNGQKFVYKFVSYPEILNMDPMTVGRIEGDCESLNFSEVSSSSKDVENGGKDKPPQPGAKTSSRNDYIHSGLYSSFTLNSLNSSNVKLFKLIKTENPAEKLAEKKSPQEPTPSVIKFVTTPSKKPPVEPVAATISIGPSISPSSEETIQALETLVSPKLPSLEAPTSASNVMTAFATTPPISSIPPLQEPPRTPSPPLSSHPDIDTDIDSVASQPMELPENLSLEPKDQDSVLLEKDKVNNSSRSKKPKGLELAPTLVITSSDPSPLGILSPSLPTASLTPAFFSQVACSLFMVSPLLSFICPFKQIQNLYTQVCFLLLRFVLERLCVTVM
Summary of the method: as §1

ETV2 = target: T10, ETV2 (Homo sapiens, UniProt O00321 1-342); conditions: protein: recombinant; tags: N-terminal GST; dsDNA, one strand shown
T10 sequence: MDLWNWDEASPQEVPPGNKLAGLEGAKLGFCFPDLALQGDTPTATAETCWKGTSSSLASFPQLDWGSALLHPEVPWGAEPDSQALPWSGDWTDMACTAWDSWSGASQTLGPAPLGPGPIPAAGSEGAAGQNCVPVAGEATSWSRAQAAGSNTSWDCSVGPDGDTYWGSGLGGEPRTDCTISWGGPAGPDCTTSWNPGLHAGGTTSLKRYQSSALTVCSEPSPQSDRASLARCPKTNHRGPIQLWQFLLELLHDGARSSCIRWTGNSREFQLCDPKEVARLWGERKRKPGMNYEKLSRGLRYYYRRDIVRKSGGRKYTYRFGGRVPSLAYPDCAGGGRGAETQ
Summary of the method: as §1

ELF3 = target: T11, ELF3 (Homo sapiens, UniProt P78545 1-371); conditions: protein: recombinant; tags: N-terminal GST; dsDNA, one strand shown
T11 sequence: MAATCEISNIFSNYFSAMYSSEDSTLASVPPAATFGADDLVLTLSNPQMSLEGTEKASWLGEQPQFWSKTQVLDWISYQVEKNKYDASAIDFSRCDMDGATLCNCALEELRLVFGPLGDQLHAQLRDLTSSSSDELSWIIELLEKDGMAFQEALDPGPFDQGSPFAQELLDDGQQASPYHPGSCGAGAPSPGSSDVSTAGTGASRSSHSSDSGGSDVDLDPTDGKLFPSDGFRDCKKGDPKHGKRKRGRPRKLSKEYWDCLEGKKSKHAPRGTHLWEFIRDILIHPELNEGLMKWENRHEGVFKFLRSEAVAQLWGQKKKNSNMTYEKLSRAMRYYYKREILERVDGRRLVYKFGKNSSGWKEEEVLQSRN
Summary of the method: as §1

ETV1 = ETV1 (Homo sapiens, UniProt P50549 1-477); conditions: protein: recombinant; tags: N-terminal GST; dsDNA, one strand shown
Summary of the method: as §1

Sequence of ETV5 (P41161 whole entry): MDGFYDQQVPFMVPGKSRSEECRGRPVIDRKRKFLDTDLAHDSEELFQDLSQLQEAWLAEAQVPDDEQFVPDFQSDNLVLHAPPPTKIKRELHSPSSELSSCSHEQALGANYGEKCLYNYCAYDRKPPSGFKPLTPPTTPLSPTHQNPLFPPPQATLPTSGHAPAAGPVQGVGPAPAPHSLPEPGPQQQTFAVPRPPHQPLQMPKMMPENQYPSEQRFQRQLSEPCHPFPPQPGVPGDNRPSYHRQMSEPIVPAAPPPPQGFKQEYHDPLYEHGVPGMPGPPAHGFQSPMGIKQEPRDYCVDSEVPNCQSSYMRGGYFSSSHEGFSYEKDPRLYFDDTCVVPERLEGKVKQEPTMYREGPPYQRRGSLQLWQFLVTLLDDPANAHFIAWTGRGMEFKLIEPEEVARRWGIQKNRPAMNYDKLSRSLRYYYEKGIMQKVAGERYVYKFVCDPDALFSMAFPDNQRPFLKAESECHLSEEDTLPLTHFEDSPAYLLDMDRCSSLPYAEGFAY
Sequence of ELF1 (P32519 whole entry): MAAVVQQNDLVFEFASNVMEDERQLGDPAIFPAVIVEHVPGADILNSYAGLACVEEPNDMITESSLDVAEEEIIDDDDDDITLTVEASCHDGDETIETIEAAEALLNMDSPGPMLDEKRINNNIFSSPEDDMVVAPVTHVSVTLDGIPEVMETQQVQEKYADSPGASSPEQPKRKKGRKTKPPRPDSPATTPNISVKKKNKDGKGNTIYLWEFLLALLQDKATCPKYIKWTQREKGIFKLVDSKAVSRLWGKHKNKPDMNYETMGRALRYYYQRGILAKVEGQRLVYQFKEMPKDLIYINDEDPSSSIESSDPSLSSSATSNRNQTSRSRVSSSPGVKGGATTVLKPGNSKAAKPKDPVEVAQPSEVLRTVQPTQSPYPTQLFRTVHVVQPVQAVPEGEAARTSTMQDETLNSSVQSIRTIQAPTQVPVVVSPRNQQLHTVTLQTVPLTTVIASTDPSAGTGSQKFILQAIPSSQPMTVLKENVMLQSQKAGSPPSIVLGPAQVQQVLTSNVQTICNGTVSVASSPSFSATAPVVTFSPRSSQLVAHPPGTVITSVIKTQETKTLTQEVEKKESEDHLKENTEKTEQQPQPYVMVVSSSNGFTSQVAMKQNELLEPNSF
Sequence of HSF1 (Q00613 whole entry): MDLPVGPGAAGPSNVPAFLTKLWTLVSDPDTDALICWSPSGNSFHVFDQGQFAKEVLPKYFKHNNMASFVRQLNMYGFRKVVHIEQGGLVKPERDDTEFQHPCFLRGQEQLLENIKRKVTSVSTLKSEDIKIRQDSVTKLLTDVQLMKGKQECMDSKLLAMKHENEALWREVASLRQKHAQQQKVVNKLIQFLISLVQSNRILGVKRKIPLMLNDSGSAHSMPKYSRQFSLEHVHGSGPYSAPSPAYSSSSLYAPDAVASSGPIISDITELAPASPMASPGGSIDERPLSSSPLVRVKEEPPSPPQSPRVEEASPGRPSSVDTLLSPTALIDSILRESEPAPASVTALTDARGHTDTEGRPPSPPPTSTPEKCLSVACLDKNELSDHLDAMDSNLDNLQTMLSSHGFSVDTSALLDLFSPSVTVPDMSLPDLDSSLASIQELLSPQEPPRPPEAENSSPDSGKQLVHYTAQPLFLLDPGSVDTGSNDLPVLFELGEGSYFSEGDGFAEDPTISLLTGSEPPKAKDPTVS
Sequence of ETV1 (P50549 whole entry): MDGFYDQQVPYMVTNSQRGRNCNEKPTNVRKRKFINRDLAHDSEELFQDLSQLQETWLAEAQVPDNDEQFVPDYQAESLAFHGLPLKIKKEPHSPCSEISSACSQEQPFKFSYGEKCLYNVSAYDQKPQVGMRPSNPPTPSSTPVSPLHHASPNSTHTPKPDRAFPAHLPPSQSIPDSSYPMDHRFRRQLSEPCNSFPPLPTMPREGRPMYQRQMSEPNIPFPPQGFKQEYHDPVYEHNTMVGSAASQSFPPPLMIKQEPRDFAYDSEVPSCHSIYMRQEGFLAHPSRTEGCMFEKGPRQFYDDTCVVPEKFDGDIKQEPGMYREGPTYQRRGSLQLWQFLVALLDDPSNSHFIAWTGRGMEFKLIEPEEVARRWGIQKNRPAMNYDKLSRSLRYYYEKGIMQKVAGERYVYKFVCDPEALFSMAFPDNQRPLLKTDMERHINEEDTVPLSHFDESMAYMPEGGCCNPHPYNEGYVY
Sequence of SPIB (Q01892 whole entry): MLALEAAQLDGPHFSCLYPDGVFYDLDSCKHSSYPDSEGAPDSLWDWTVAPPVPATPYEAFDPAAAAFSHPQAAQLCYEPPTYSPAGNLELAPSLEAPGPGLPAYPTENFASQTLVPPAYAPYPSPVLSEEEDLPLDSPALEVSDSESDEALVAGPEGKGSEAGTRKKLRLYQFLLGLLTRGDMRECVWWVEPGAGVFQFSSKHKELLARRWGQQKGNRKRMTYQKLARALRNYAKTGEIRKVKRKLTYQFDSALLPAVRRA
Sequence of ELF4 (Q99607 whole entry): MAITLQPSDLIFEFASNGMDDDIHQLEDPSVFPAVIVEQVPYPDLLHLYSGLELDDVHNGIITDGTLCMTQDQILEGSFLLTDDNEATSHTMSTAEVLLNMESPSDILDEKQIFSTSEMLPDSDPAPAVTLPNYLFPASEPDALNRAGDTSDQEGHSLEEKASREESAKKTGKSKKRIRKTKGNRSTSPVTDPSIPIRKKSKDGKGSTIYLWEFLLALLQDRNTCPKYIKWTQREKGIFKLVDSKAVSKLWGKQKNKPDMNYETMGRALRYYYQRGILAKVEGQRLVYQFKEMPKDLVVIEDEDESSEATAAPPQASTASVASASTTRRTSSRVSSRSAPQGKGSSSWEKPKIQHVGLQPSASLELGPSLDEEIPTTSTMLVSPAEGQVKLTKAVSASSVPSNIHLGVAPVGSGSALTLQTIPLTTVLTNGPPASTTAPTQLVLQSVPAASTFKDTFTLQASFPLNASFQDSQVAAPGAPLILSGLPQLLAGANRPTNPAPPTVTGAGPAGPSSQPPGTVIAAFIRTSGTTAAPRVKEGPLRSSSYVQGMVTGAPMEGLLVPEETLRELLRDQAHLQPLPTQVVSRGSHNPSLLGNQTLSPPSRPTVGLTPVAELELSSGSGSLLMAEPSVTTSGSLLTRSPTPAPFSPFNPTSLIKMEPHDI

CCGGAA
binding signal (FLI1): 5.18 fold enrichment (6-mer frequency, TF over GST control) | binding signal (ELK1): 6.13 fold enrichment (6-mer frequency, TF over GST control) | binding signal (GABPA): 4.9 fold enrichment (6-mer frequency, TF over GST control) | binding signal (ERG): 6.79 fold enrichment (6-mer frequency, TF over GST control) | binding signal (ELF1): 5.12 fold enrichment (6-mer frequency, TF over GST control) | binding signal (EHF): 5.9 fold enrichment (6-mer frequency, TF over GST control) | binding signal (SPI1): 5.33 fold enrichment (6-mer frequency, TF over GST control) | binding signal (SPIB): 5.79 fold enrichment (6-mer frequency, TF over GST control) | binding signal (ELK3): 6.42 fold enrichment (6-mer frequency, TF over GST control) | binding signal (FEV): 8.09 fold enrichment (6-mer frequency, TF over GST control) | binding signal (ETV5): 6.13 fold enrichment (6-mer frequency, TF over GST control) | binding signal (HSF1): 1.68 fold enrichment (6-mer frequency, TF over GST control) | binding signal (SPIC): 4.87 fold enrichment (6-mer frequency, TF over GST control) | binding signal (ELF4): 4.92 fold enrichment (6-mer frequency, TF over GST control) | binding signal (ELK4): 3.97 fold enrichment (6-mer frequency, TF over GST control) | binding signal (ETV2): 5.1 fold enrichment (6-mer frequency, TF over GST control) | binding signal (ELF3): 5.42 fold enrichment (6-mer frequency, TF over GST control) | binding signal (ETV1): 6.04 fold enrichment (6-mer frequency, TF over GST control)
